Data on 1 sequence can be found in publication PMC7862700, “An all-to-all approach to the identification of sequence-specific readers for epigenetic DNA modifications on cytosine”.

Common to all, as to assay: DAPPL (digital affinity profiling via proximity ligation, sequencing); 10 mM Tris-HCl pH 7.5, 50 mM NaCl, 1 mM DTT, 4% glycerol, room temperature, 30 min; GST-TFs on glutathione beads, 16-mer random dsDNA library, 0.1% formaldehyde crosslink after washing; high values mean tight binding
Common to all, as to settings: protein: recombinant; tags: N-terminal GST; dsDNA, one strand shown

In test [1] the target is T1, ELK1 (Homo sapiens, UniProt P19419 1-428).
T1 sequence: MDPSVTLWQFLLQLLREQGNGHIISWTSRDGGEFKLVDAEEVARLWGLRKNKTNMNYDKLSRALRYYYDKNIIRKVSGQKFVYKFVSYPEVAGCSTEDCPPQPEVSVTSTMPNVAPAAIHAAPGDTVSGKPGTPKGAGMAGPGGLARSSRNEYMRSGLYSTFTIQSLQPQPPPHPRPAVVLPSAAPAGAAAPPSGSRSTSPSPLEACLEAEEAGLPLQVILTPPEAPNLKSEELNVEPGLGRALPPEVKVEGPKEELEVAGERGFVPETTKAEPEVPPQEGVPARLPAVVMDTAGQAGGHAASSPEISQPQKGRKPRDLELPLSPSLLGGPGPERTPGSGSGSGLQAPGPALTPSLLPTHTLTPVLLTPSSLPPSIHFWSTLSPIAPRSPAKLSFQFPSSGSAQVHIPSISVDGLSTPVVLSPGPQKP
The gist of the method:
(§1)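 GST fusions of human transcription factors were expressed in yeast and captured with glutathione beads. Once given DNA barcodes and pooled alongside a tag-only sample, they were incubated for 30 min at room temperature with 200 nmole of a random double-stranded 16-mer DNA library in Tris/NaCl/DTT/glycerol buffer, then washed, crosslinked (0.1% formaldehyde), proximity-ligated, PCR-amplified and sequenced on an Illumina NextSeq500. The binding signal of each hexamer is its read frequency for a factor divided by its frequency for the tag-only sample.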

For test [2], the target named is T2, GABPA (Homo sapiens, UniProt Q06546 1-454).
T2 sequence: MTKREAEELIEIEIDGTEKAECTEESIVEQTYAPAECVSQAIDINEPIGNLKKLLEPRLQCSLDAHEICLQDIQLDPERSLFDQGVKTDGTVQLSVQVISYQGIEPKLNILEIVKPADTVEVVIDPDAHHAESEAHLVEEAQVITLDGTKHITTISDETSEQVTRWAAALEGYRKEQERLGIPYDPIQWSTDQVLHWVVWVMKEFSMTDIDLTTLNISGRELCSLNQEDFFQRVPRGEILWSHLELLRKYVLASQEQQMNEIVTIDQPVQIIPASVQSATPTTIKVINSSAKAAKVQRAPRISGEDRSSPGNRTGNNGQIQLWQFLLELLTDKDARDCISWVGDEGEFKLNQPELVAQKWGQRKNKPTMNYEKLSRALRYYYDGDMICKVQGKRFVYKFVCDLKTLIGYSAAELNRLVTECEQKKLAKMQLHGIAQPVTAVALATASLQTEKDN
The gist of the method: as §1

The target in test [3] is T3, ERG (Homo sapiens, UniProt P11308 1-479).
T3 sequence: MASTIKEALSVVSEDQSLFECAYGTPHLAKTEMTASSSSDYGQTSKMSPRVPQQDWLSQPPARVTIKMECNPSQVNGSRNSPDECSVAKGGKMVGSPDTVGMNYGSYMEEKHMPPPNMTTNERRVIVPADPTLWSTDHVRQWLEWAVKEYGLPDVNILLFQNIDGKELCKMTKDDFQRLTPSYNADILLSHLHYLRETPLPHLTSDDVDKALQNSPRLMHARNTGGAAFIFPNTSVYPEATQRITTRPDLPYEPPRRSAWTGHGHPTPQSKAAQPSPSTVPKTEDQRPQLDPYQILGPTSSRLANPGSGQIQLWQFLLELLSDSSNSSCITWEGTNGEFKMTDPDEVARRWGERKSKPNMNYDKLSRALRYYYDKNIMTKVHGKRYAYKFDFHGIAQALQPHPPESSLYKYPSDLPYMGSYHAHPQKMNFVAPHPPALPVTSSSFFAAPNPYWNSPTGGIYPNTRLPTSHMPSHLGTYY
An outline of the steps: as §1

Test [4] deals with ELF1 (Homo sapiens, UniProt P32519 1-619). An outline of the steps: as §1
Test [5] deals with T4, EHF (Homo sapiens, UniProt Q9NZC4 1-300).
T4 sequence: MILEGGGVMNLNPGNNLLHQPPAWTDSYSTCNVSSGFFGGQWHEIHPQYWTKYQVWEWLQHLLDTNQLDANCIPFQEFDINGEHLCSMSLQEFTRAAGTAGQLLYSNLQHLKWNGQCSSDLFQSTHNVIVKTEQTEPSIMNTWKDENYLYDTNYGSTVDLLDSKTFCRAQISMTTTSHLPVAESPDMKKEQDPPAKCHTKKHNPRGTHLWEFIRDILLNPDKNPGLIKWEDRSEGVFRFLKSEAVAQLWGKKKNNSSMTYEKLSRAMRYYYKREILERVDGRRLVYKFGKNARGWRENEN
An outline of the steps: as §1

The target of test [6] is SPIB (Homo sapiens, UniProt Q01892 1-262). An outline of the steps: as §1
Test [7] addresses T5, FEV (Homo sapiens, UniProt Q99581 1-238).
T5 sequence: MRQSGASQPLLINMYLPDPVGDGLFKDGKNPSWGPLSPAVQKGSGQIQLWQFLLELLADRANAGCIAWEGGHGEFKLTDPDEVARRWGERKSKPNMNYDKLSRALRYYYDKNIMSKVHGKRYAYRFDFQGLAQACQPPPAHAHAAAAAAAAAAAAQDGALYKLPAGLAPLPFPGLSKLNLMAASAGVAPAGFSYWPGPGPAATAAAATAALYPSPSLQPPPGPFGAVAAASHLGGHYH
An outline of the steps:
as §1

Test [8] addresses ETV5 (Homo sapiens, UniProt P41161 1-510). An outline of the steps: as §1
For test [9], the target named is ELF4 (Homo sapiens, UniProt Q99607 1-663). An outline of the steps:
as §1

The target of test [10] is T6, ETV2 (Homo sapiens, UniProt O00321 1-342).
T6 sequence: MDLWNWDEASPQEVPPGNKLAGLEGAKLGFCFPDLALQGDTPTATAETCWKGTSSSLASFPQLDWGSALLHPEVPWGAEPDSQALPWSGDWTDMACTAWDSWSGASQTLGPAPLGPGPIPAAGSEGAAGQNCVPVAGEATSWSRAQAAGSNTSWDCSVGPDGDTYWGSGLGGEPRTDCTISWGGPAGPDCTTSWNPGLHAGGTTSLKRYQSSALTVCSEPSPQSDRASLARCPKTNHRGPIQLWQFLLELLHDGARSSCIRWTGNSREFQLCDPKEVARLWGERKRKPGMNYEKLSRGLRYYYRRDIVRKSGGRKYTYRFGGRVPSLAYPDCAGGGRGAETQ
The gist of the method: as §1

In test [11] the target is T7, ETV3L (Homo sapiens, UniProt Q6ZN32 1-361).
T7 sequence: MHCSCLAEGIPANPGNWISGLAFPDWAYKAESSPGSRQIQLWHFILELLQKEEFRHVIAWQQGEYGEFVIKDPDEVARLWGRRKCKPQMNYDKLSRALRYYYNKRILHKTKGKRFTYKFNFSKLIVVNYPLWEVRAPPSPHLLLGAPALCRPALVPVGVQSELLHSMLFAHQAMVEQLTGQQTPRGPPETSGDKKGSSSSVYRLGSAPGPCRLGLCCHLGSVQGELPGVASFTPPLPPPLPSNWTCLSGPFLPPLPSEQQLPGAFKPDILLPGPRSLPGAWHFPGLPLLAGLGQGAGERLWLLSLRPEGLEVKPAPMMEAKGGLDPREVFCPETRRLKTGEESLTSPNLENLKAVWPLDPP
An outline of the steps: as §1

Test [12] deals with T8, ETS2 (Homo sapiens, UniProt P15036 1-469).
T8 sequence: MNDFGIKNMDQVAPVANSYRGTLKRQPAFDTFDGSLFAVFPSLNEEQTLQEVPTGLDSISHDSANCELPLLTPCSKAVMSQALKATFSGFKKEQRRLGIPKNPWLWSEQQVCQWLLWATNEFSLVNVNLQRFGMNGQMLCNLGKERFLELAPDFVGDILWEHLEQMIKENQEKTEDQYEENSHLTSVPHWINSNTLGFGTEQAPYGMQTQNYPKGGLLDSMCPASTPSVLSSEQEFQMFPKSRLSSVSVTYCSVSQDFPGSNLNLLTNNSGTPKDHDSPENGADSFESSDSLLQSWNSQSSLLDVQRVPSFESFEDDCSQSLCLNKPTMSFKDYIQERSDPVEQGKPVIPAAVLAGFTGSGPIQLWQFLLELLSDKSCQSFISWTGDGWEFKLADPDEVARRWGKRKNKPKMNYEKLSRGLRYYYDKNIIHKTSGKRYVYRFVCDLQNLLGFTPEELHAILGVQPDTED
The gist of the method: as §1

For test [13], the target named is T9, SPDEF (Homo sapiens, UniProt O95238 1-335).
T9 sequence: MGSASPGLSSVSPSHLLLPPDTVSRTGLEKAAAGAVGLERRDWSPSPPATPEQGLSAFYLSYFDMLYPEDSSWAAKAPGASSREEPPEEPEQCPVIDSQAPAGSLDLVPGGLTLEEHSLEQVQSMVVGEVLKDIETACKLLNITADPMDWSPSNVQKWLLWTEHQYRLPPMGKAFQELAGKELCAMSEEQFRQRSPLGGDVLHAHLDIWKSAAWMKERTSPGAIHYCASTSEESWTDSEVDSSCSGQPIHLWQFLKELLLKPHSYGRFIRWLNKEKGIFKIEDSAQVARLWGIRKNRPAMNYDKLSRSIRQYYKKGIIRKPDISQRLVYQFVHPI
An outline of the steps:
as §1

In test [14] the target is T10, ETV3 (Homo sapiens, UniProt P41162-2 1-143).
T10 sequence: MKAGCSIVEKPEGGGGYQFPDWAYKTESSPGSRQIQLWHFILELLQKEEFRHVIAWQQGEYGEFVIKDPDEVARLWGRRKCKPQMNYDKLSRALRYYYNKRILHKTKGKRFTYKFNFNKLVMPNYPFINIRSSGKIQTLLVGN
An outline of the steps: as §1

Test [15] has as its target ETV6 (Homo sapiens, UniProt P41212 1-452). An outline of the steps:
as §1

Sequence of ELF4 (Q99607 whole entry): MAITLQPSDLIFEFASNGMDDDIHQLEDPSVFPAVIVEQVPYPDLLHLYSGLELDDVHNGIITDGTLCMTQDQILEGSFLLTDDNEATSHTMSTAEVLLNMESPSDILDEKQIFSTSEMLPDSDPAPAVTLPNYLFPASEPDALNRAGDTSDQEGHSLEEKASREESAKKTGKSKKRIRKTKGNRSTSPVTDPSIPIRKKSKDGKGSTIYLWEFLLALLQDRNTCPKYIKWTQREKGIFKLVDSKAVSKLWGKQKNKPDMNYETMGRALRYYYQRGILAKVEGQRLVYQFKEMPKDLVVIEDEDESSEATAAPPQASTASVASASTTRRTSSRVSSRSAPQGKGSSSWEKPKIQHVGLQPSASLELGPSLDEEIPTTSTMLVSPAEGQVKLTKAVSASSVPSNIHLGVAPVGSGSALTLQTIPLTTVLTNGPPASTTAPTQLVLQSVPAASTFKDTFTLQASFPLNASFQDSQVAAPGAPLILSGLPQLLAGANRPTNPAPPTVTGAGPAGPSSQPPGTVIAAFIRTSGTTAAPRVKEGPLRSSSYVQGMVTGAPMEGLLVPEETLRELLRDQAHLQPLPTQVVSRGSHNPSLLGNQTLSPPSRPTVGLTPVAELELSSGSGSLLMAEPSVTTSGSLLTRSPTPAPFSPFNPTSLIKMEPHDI
Sequence of ETV5 (P41161 whole entry): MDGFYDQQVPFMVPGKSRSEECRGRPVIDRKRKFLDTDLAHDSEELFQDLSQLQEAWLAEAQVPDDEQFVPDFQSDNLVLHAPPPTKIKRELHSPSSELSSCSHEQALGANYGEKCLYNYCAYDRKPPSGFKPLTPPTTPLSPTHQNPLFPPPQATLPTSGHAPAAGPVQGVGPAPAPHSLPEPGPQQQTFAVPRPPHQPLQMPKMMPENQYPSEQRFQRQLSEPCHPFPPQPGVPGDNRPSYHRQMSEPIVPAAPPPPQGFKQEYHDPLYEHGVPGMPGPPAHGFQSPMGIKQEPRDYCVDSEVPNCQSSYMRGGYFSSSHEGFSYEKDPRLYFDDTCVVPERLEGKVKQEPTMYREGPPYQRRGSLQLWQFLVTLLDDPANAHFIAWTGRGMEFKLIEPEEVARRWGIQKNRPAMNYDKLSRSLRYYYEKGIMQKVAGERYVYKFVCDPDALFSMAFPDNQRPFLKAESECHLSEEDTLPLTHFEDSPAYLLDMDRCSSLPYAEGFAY
Sequence of ETV6 (P41212 whole entry): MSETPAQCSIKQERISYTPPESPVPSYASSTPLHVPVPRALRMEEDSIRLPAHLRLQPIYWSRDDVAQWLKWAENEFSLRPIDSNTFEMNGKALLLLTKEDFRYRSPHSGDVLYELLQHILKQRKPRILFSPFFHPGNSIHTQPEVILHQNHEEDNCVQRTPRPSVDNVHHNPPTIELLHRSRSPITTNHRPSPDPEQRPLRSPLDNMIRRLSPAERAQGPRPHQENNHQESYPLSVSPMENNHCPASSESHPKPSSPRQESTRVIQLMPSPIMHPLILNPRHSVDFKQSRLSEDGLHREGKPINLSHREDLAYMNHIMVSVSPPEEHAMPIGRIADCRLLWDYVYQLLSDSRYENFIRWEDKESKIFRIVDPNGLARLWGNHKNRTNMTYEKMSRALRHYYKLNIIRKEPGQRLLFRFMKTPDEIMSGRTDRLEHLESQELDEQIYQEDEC
Sequence of ELF1 (P32519 whole entry): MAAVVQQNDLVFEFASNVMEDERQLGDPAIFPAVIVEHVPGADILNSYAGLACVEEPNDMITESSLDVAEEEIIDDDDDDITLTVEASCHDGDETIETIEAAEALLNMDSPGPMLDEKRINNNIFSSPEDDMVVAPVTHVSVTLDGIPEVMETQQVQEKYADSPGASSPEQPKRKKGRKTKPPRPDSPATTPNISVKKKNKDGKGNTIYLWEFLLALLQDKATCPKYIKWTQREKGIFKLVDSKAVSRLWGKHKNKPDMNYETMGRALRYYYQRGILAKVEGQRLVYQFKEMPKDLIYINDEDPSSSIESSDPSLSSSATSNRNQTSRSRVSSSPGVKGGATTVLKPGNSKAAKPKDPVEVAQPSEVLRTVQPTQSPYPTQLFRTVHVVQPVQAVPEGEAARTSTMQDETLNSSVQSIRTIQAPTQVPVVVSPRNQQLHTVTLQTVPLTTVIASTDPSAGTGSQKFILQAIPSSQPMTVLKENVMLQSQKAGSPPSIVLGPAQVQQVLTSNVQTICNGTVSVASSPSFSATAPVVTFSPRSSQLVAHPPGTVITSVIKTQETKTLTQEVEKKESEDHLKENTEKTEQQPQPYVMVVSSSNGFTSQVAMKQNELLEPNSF
Sequence of SPIB (Q01892 whole entry): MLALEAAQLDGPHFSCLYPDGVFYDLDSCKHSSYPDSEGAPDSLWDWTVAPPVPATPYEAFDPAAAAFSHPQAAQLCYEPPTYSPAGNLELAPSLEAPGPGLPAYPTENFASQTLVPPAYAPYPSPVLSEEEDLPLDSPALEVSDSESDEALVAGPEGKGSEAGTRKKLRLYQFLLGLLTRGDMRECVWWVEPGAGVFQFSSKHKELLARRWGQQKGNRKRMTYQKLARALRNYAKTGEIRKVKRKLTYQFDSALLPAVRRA

With AGGACC, the binding signal in test [1] is 1.07 fold enrichment (6-mer frequency, TF over GST control); in test [2], 1.07 fold enrichment (6-mer frequency, TF over GST control); in [3], 1.09 fold enrichment (6-mer frequency, TF over GST control); in test [4], 1.06 fold enrichment (6-mer frequency, TF over GST control); in [5], 1.02 fold enrichment (6-mer frequency, TF over GST control); in [6], 1.05 fold enrichment (6-mer frequency, TF over GST control). Moreover, the binding signal in [7] was 1.07 fold enrichment (6-mer frequency, TF over GST control); in [8], 1.04 fold enrichment (6-mer frequency, TF over GST control); in [9] it was 1.06 fold enrichment (6-mer frequency, TF over GST control); in test [10], 1.18 fold enrichment (6-mer frequency, TF over GST control); in test [11], 1.07 fold enrichment (6-mer frequency, TF over GST control); in test [12], 1.04 fold enrichment (6-mer frequency, TF over GST control). The binding signal in test [13] was 1.06 fold enrichment (6-mer frequency, TF over GST control); in test [14], 1.03 fold enrichment (6-mer frequency, TF over GST control); in [15], 1.02 fold enrichment (6-mer frequency, TF over GST control).
